Measurements from the supplement of paper PMC8371130.
Where a name gives a salt, the structure may show the parent alone.

Test system: HL-1
Test: relative cell viability (CellTiter-Glo) vs DMSO control (% of DMSO control); higher = more viable cells
Outline: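 One day after HL-1 mouse atrial cardiomyocytes were plated (1000 cells per well, 384-well plates) with compounds at 40, 200, 1000 or 5000 nM in 0.01% DMSO, they were transferred to a hypoxic workstation at 1% O2. After 48 h there, the cells were reoxygenated for 24 h in a normal incubator, and comparison cells stayed in normoxia throughout the same time. Cell viability was quantified with CellTiter-Glo luminescence and normalised to vehicle-treated control cells.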

[1] = oxygen condition: hypoxia 48 h (1% O2) + reoxygenation 24 h, 40 nM
[2] = oxygen condition: hypoxia 48 h (1% O2) + reoxygenation 24 h, 200 nM
[3] = oxygen condition: hypoxia 48 h (1% O2) + reoxygenation 24 h, 1000 nM
[4] = oxygen condition: hypoxia 48 h (1% O2) + reoxygenation 24 h, 5000 nM
[5] = oxygen condition: normoxia 72 h, 40 nM
[6] = oxygen condition: normoxia 72 h, 200 nM
[7] = oxygen condition: normoxia 72 h, 1000 nM
[8] = oxygen condition: normoxia 72 h, 5000 nM

SMILES	relative cell viability [1]	relative cell viability [2]	relative cell viability [3]	relative cell viability [4]	relative cell viability [5]	relative cell viability [6]	relative cell viability [7]	relative cell viability [8]
Cc1cccc([C@H](C)c2c[nH]cn2)c1C [Dexmedetomidine HCl]	111	107	102	89.4	106	96.7	98.5	99.5
C=CC[C@]1(O)CC[C@H]2[C@@H]3CCC4=CC(=O)CCC4=C3C=C[C@@]21C [Altrenogest]	105	110	106	108	104	107	102	105
C[C@]12CC[C@H](O)CC1=CC[C@@H]1[C@@H]2CC[C@]2(C)C(=O)CC[C@@H]12 [Dehydroepiandrosterone]	102	94	96.2	111	95.4	95.8	93.8	111
CNCC(=O)c1ccc(O)c(O)c1 [Adrenalone HCl]	97.4	101	106	108	99.1	105	99.6	107
C[N+](C)(C)CCCCCCCCCC[N+](C)(C)C [Decamethonium bromide]	106	103	107	112	107	103	106	117
CCC(COC(=O)c1cc(OC)c(OC)c(OC)c1)(c1ccccc1)N(C)C (stereo unspecified) [Trimebutine]	104	95.7	100	103	98.5	98.1	101	104
C=CCN1CC[C@]23c4c5ccc(O)c4O[C@H]2C(=O)CC[C@@]3(O)[C@H]1C5 [Naloxone HCl]	109	103	104	117	104	104	109	113
CN1[C@@H]2CC(O)C[C@H]1[C@@H]1O[C@@H]12 (stereo partly specified) [Scopine]	98.4	101	100	105	94.7	99.2	96.5	105
C[N+]1(C)[C@@H]2C[C@@H](OC(=O)[C@H](CO)c3ccccc3)C[C@H]1[C@@H]1O[C@@H]12 [Methscopolamine]	99.5	101	100	106	97.5	101	101	101
C=C1C[C@@H]2[C@H](CC[C@]3(C)C(=O)CC[C@@H]23)[C@@]2(C)C=CC(=O)C=C12 [Exemestane]	108	98.9	107	105	107	106	124	112
N.N.[Cl][Pt][Cl] [Cisplatin]	91.6	77.8	80.1	111	82.7	80.6	89.5	110
C[C@]12C/C(=C/O)C(=O)C[C@@H]1CC[C@@H]1[C@@H]2CC[C@@]2(C)[C@H]1CC[C@]2(C)O [Oxymetholone]	104	104	104	114	104	102	105	115
COc1ccc(OC)c(C(O)C(C)N)c1 (stereo unspecified) [Methoxamine HCl]	107	102	101	102	102	105	80.9	123
O=P1(NCCCl)OCCCN1CCCl (stereo unspecified) [Ifosfamide]	110	117	124	109	103	101	117	112
OC(c1ccccc1)(c1ccccc1)C1CCNCC1 [Azacyclonol]	104	104	106	108	108	101	104	115
Cc1cccc(C)c1NC(=O)CN1CCCC1=O [Nefiracetam]	101	99.1	102	104	101	97.1	105	101
Cn1c(CCCC(=O)O)nc2cc(N(CCCl)CCCl)ccc21 [Bendamustine HCL]	111	111	108	110	114	114	110	111
Cc1cccc(Cc2c[nH]cn2)c1C [Detomidine HCl]	100	94.5	101	103	92.9	88.2	98.6	113
CN(C)C(=O)Oc1ccc[n+](C)c1 [Pyridostigmine Bromide]	98.7	104	103	103	92.1	104	95.5	100
O=c1[nH]c2ccccc2n1CCCN1CCC(n2c(=O)[nH]c3cc(Cl)ccc32)CC1 [Domperidone]	104	105	102	109	100	98.5	101	113
CN1[C@@H]2CC[C@H]1C[C@@H](OC(=O)[C@H](CO)c1ccccc1)C2 [Hyoscyamine]	104	103	109	106	109	101	114	116
COc1ccc(C(=O)N2CCCC2=O)cc1 [Aniracetam]	106	111	110	113	101	104	111	116
COC(=O)C1=CCCN(C)C1 [Arecoline]	105	108	106	111	109	112	109	111
CC(C)NCC(O)c1ccccc1Cl (stereo unspecified) [Clorprenaline HCL]	104	102	106	117	105	102	103	108
NCCc1c[nH]c2ccc(O)cc12 [Serotonin HCl]	102	96.6	99.8	107	101	101	100	113
O=P1(N(CCCl)CCCl)NCCCO1 (stereo unspecified) [Cyclophosphamide monohydrate]	100	94.2	97.1	108	104	97	106	111
C[C@@H]1O[C@@H](O[C@H]2C[C@@H](O)[C@]3(CO)[C@H]4[C@H](O)C[C@]5(C)[C@@H](C6=CC(=O)OC6)CC[C@]5(O)[C@@H]4CC[C@]3(O)C2)[C@H](O)[C@H](O)[C@H]1O [Ouabain]	101	103	95.3	115	105	105	98.8	124
